Screening data deposited in PubChem by several laboratories.
FadD28 binding: blocks FadD28 binding to the bisubstrate probe; 360,000 compounds, 0.22% hits; inhibition, % at 12.5 µM; AID 588549; fluorescence polarization; in the data active = inhibition above about 8.5%, passing the limit was not always enough; inconclusive = no clear call, values can overlap the other calls
BJeLR viability: BJeLR cell viability loss; inhibition, % (concentration not given with the values); AID 1554; 300,000 compounds, 0.17% hits; BJeLR (HRASV12) viability, CellTiter-Glo ATP luminescence, 48 h; in the data active = inhibition above about 50%; inconclusive = no clear call, values can overlap the other calls
UGM FP inh: blocks M. tuberculosis UGM enzyme. P9WIQ1. purified UGM, fluorescence polarization probe displacement. inhibition, % at 10 µM. 320,000 compounds, 0.06% hits; in the data active = inhibition above about 10%, passing the limit was not always enough; inconclusive = no clear call, values can overlap the other calls
RecA intein inh: blocks M. tuberculosis RecA intein splicing; cell-free RecA intein splicing, fluorescence; inhibition, % (test concentration not listed); 290,000 compounds, 0.75% hits; P9WHJ3; AID 2221; in the data active = inhibition above about 30%; inconclusive = no clear call, values can overlap the other calls;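 note: 0% = vehicle wells and 100% = reference inhibitor control wells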
PrP 5UTR inh: inhibition of PrP 5' UTR reporter expression; cell-based PrP 5' UTR mRNA reporter, plate reader; inhibition, % (concentration not given with the values); 340,000 compounds, 0.35% hits; AID 488862; in the data active = inhibition above about 52%; note: 0 = median of the neutral control wells
Rv3671c protease: inhibitors of M. tuberculosis serine protease Rv3671c. P9WHR9. inhibition, % at 5.96 µM. 320,000 compounds, 0.048% hits; in the data active = inhibition above about 38%;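 note: extracellular domain of Rv3671c used as enzyme; 0% = enzyme with DMSO and 100% = no enzyme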
Target sequence (P9WHR9 whole entry, looked up, the tested form may be a part): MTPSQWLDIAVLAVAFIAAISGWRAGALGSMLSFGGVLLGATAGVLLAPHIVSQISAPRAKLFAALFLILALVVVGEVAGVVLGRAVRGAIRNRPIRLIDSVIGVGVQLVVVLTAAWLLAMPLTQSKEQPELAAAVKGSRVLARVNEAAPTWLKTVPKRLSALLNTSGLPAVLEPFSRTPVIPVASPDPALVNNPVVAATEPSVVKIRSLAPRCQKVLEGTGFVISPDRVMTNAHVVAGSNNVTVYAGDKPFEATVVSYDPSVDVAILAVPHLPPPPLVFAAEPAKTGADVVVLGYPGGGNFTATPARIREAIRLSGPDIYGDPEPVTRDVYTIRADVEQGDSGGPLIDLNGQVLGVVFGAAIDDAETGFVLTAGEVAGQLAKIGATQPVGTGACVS
The depositor's hits bear a star; ? = inconclusive; . = not tested or not shown. Sampled rows, rich in hits. Any-hit rate of the full collection: about 1.3%.

SMILES	FadD28 binding	BJeLR viability	UGM FP inh	RecA intein inh	PrP 5UTR inh	Rv3671c protease
CC/C(=C/c1sc2ccc(C)cc2[n+]1CCCS(=O)(=O)[O-])SC	.	5	1	13	.	2
CC1=NCCc2c1[nH]c1cc(O)ccc21	-1	.	31*	.	6	6
O=C(O)c1ccc2nc(-c3ccco3)c(-c3ccco3)nc2c1	13*	.	.	-113	-79	.
COc1ccc(O)c(C(=O)c2cnc3c(c2)c(C)nn3CCO)c1	-1	1	1	0	4	2
CCOC(=O)c1ccc(NC(=S)NNC(=O)C2(C)CC2(Cl)Cl)cc1 (configuration not stated)	15*	-10	2	1	13	-6
OC1c2c(F)cccc2N=C2CCCCN21 (configuration not stated)	-1	.	.	.	.	.
CC1(C)Cc2ccccc2C(Nn2cnnc2)=N1	0	-8	5	1	-9	2
COc1ccc(S(=O)(=O)N2c3ccc(F)cc3CCC2C)cc1 (configuration not stated)	-1	62*	-2	10	50	-3
COCCCNC(=O)/C(C#N)=C/c1c(N2CCN(c3ccccc3)CC2)nc2ccccn2c1=O	-1	2	2	-170	-20	-2
O=C1NN(c2ccc(Cl)cc2)C(=O)/C1=C\c1ccc(-c2cccc(C(=O)O)c2)o1	23*	.	.	.	-85	.
COc1ccc(-c2ccc3[nH]c4c(c3c2)CCN2C(=O)[C@@H]([C@H](C)O)[C@@H](N(C)C(=O)Nc3cc(Cl)cc(Cl)c3)C[C@@H]42)cc1	41*	.	.	.	.	.
CN(C(=O)COC(=O)c1cnc(Cl)c(Cl)c1)C1CCS(=O)(=O)C1 (configuration not stated)	-3	-10	-1	2	-38	1
O=C(O)c1cc(N/N=C/c2ccc(N3CCOCC3)s2)ccc1Cl	45*	-1	.	-8	-22	-6
O=S(=O)(O)c1cccc2c(N=Nc3ccc(O)c4ncccc34)cccc12	28*	9	1	10	-11	27
Oc1c(C(c2ccccn2)N2CCCCC2)cc(Cl)c2cccnc12 (configuration not stated)	-2	11	0	10	1	15
O=S(=O)(c1ccc(Cl)cc1)N1c2ccccc2Oc2nc3ccccc3nc21	-5	-7	1	-7	-16	-3
O=Cc1cc2ccccc2nc1SCc1ccc(Cl)cc1	-1	63*	-2	2	47	1
CN(CC(=O)Nc1cccc(F)c1)C(=O)Cn1c(=O)cnc2ccccc21	55*	6	-1	1	-12	-2
C=CCOc1c(OC)cc(/C=N/Nc2cccc(C(=O)O)c2)c(Br)c1Br	16*	-3	2	6	-48	16
CC(=O)Nc1cccc(OC(=O)COc2ccc(Br)cc2)c1	-2	2	-2	35*	1	-5
CCn1c(CSc2nnc3ccccn23)nc2cc(C(=O)O)ccc21	13*	-1	6	4	-28	27
CN1c2ccccc2C(C)(C)[C@]12C=Cc1cc(O)ccc1O2	-1	-3	-3	.	-13	-106
COc1ccc(-c2cc3nc(C)cc(N)n3n2)cc1	0	51*	1	.	-3	4
O=C(N/N=C/c1cc(Cl)c(O)c(Cl)c1)c1cc2c(ccc3ccccc32)o1	39*	-5	3	.	-21	29
COc1ccc(NC(=O)C2(C)Cc3c(-c4cccc(C(N)=O)c4)ccnc3O2)cc1 (configuration not stated)	-6	.	.	.	.	.
SMILES	FadD28 binding	BJeLR viability	UGM FP inh	RecA intein inh	PrP 5UTR inh	Rv3671c protease
Cc1ccccc1OC1(C)CCN(Cc2ccc(-c3ccccn3)cc2)C1 (configuration not stated)	0	.	.	.	.	.
Cc1cccc(NC(=O)C(=O)NCCCc2ccccc2)c1	.	9	0	5	.	-10
O=C(NCCO)C(=O)Nc1cc2c3c(c1)CC(=O)N3CCC2	-3	-13	4	21	8	-6
COC(=O)/C(=C1/Oc2ccc(C(C)(C)C)cc2S1)C(F)(F)F	-4	1	0	.	-57	-8
CC(C)(C)S(=O)N1Cc2cc(C(=O)N3CCc4ccccc4C3)nc(-c3cccc(-c4cccnc4)c3)c2[C@@H]1CCO (some centres not stated)	-5	.	.	.	.	.
CC(C)C1Nc2c(O)cc(Cl)c([N+](=O)[O-])c2C2C=CCC21 (configuration not stated)	25*	10	.	20	-17	.
Cn1c2ccccc2c(=O)n2c(=O)c3ccccc3cc12	.	-1	2	93*	.	-152
CCOC(=O)c1nnc(-c2ccccc2)nc1Oc1ccccc1Cl	-2	3	1	45*	-5	5
Cc1ccc(C)c(NC(=S)/C(=C(\[O-])c2ccc(OC(F)F)cc2)[n+]2ccccc2)c1	1	13	-1	33*	-15	-3
CC(=O)CC(=O)NC1CCc2ccccc21 (configuration not stated)	-2	.	.	.	-9	.
CC(C)CN(C(=O)c1ccc(-n2cncn2)c([N+](=O)[O-])c1)C1CCS(=O)(=O)C1 (configuration not stated)	22*	-9	4	-4	-26	0
C#CCOc1ccc(/C=C2/C(=O)N(c3ccc(S(N)(=O)=O)cc3)N=C2C)cc1OC	-3	.	.	.	.	.
C/C(=N\Nc1ccc2nncn2n1)c1ccccn1	-1	62*	-1	-2	.	1
COc1ccccc1NS(=O)(=O)c1cccc(NC(=O)Nc2ccccc2)c1	-4	2	0	1	-14	-98
CN1CCN(c2ncnc3c2ncn3[C@H]2CN(Cc3cccnc3)C[C@@H](CO)O2)CC1	-3	.	.	.	.	.
C[C@H](O)CNC(=O)c1[nH]cnc1C(=O)Nc1cccc(Cl)c1	-5	.	.	.	.	.
CC1(C(=O)NCc2cccs2)Cc2c(-c3ccc(C(N)=O)cc3)ccnc2O1 (configuration not stated)	0	.	.	.	.	.
Cc1ccc(NC(=O)c2sc3ncn(CC(=O)N4CCOCC4)c(=O)c3c2C)c(Br)c1	-2	-11	-1	2	-61	2
CC(=O)N1CCN(S(=O)(=O)c2cccc(C(=O)N3CCN(S(=O)(=O)c4c(C)c(C)cc(C)c4C)CC3)c2)CC1	-4	.	.	.	.	.
